PubChem BioAssay (NCATS)
Records with an inconclusive call do not appear. The source made the active and inactive calls. Unless noted, calls follow the shape of the full dose curve.

Assays:
[1] = target: Lysosomal acid glucosylceramidase (Homo sapiens) (UniProt P04062); test: Glucocerebrosidase-p2 (AID 348; in the data active = potency below about 10 µM; also: potency is read from the fitted curve at half-maximal effect); details: purified GBA, blue fluorogenic substrate, 40 min
In short: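 Compounds titrated from 0.6 nM upwards against 0.2 nM enzyme in pH 5.9 citric acid/KH2PO4, taurocholate, tween-20; blue fluorogenic substrate 80 uM, 40 min room temperature, stopped and read Ex 365/Em 440 for AC50.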

[2] = AP1 Signaling Pathway (AID 357; active = well fitted curve in either direction with a large enough effect, not every such curve was filed as active;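 also: ME-180 reporter cells stimulated with EGF at its EC50 level; % is scaled to controls: 0 for no effect and ±100 for the full control effect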); details: ME-180 AP-1-bla reporter, EGF-induced, beta-lactamase ratio, 5 h; at 7.69 µM (top of the series) unless noted
In short: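 Read-out was the 460nm/530nm emission ratio (excitation 405nm) after CCF4 loading for 2.5 hours at room temperature. Cells carried an AP-1-driven beta-lactamase reporter, were stimulated with EC50 EGF plus compound for 5 hours, and AC50 values came from titrations.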

[3] = target: Cytochrome P450 1A2 (Homo sapiens) (UniProt P05177); test: p450-cyp1a2 (AID 410); details: recombinant CYP1A2, luciferin-ME demethylation, luminescence; series mostly up to 57 µM; also: potency is read from the fitted curve at half-maximal effect;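 as to activity change, negative = inhibition: -100% = full effect of reference inhibitor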
In short: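 Luminescent readout of luciferin formed from Luciferin-ME by human CYP1A2; data normalized against complete inhibition by 57 uM furafylline. Enzyme 20nM, substrate 100uM at Km, 100mM KPO4 buffer, 60 min reaction at room temperature.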

[4] = Stat Signaling Pathway (AID 446; active = well fitted curve in either direction with a large enough effect, not every such curve was filed as active;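 also: ME-180 cervical cancer cells given 40 pM IL-6 alongside compound; SIE-controlled beta-lactamase reporter measured as 460/530 nm FRET emission ratio; % is scaled to controls: 0 for no effect and ±100 for the full control effect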); details: ME-180 SIE beta-lactamase reporter, IL-6 stimulated, 5 h; at 7.69 µM (top of the series) unless noted
In short: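 ME-180 SIE-bla cells; overnight plating; cpd + IL-6 40 pM, 5 h, 37 C; LiveBLAzer 2.5 h RT; 460/530 nm emission ratio. Normalized to 300 pM IL-6 and 125 nM JAK inhibitor controls.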

[5] = target: Glucocorticoid receptor (Homo sapiens) (UniProt P04150); test: GR-EFC Redistribution (AID 451); details: CHO-K1 GR-EFC translocation, beta-gal luminescence, 2 h; also: potency is read from the fitted curve at half-maximal effect
In short: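 CHO-K1 cells expressing nuclear EA and GR-ED fragments of b-gal; compounds titrated up to 46 uM final, 2 h at 37 C. GR nuclear translocation read as complemented b-gal luminescence after 1 h RT detection.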

[6] = target: Mitogen-activated protein kinase 10 (Mus musculus) (UniProt Q61831); test: JNK3 AlphaScreen Assay (AID 530; active = well fitted curve in either direction with a large enough effect, not every such curve was filed as active;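 also: kinase came from lysate of stimulated human HepG2 cells; signal reports phosphorylation of biotinylated GST-cJun 1-79 at Ser73 with 10 µM ATP; % is scaled to controls: 0 for no effect and ±100 for the full control effect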); details: JNK3 lysate, c-Jun phosphorylation; series mostly up to 57.1 µM
In short: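 Pre-activated (IL-1β/TNFα) JNK3 in HepG2 lysates phosphorylates biotin-GST-cJun(1-79), 10 uM ATP; anti-phospho-cJun(Ser73) AlphaScreen read at room temperature, pH 7.6 Tris buffer. Compounds pre-incubated 15 min as titrations.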

[7] = target: 3',5'-cyclic-AMP phosphodiesterase 4B (Homo sapiens) (UniProt Q07343); test: qHTS Assay for Inhibitors of PDE-IV (AID 607; active = well fitted activation curve with a large enough effect in the main read-out, with a control signal flat, not every such curve was filed as active; also: % of control where 0% means no effect); details: HEK293 ACTOne CNG channel cells, membrane potential fluorescence; series mostly up to 22.9 µM
In short: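 ACTOne HEK293 cells carry a modified cAMP-gated CNG channel and express endogenous PDE4; plated 1000 cells/well, compounds up to 22.9 uM final. Membrane-potential dye fluorescence (ex 535/em 590) was read; parental cells received 10 uM forskolin + 100 uM RO 20-1724.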

[8] = target: Cytochrome P450 3A4 (Homo sapiens) (UniProt P08684); test: qHTS Assay for Inhibitors and Substrates of Cytochrome P450 3A4 (AID 884; active = well fitted curve in the direction sought with a large enough effect; an effect the other way counts as inactive or inconclusive; also: nearly all actives have a fitted effect of over 50% in size; also: potency is read from the fitted curve at half-maximal effect); details: recombinant CYP3A4, Luciferin-PPXE luminescence; series mostly up to 57.1 µM
In short: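 20 nM human CYP3A4 with 25 uM Luciferin-PPXE (at KM) in 200 mM KPO4, preincubated 10 min with compound; NADPH regeneration started a 60 min RT reaction. Luciferin detected by luminescence, normalized to 57 uM ketoconazole as full inhibition.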

[9] = qHTS Assay for Identification of Small Molecule Agonists for Hypoxia Response Element Signaling Pathway (AID 914; active = well fitted activation curve with a large enough effect in the signal ratio, with a control signal flat, not every such curve was filed as active; the % refers to the signal ratio; also: % of control where 0% means no effect); details: ME-180 (cervical carcinoma) HRE-bla reporter, beta-lactamase ratio, CoCl2, 17 h; activation: stronger effect = higher value
In short: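 HRE-bla ME-180 cells, overnight plating in Opti-MEM with 0.5% dialyzed FBS; cpd titration + EC50 CoCl2, 17 h, 37 degrees Celsius; CCF4 2.5 h RT; 460/530 nm ratio; AC50.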

[10] = qHTS Assay for Lipid Storage Modulators (AID 1519); details: Drosophila S3 cells, BODIPY lipid droplet/cell ratio, laser cytometry, cells loaded with oleic acid; for activity change, negative = inhibition: at 57.5 µM (top of the series)
In short: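 Cells seeded at 5,000 per well were treated with compounds over a concentration series and loaded with oleic acid (400 uM, as added). Lipid droplet fluorescence (488 nm excitation, 500-530 nm channel) was read by laser-scanning cytometry and normalized to 20 uM Triacsin C.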

[11] = Primary qHTS for small molecule stabilizers of the endoplasmic reticulum resident proteome: Secreted ER Calcium Modulated Protein (SERCaMP) assay (AID 1508630; active = well fitted curve in the direction sought with a large enough effect; an effect the other way counts as inactive or inconclusive; also: % is scaled to controls: 0 for no effect and ±100 for the full control effect); details: SH-SY5Y GLuc-SERCaMP (Gaussia luciferase released on ER calcium loss) secretion, thapsigargin, luminescence; series mostly up to 38.4 µM
In short: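 GLuc-SERCaMP-expressing SH-SY5Y cells, pretreated 16 h with compound, are challenged with thapsigargin to empty ER calcium stores; after 4 h, coelenterazine is added directly to the medium and luminescence is imaged.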

[12] = target: Cytochrome P450 3A4 (Homo sapiens) (UniProt P08684); test: qHTS Assay for Activators of Cytochrome P450 3A4 (AID 885; active = well fitted curve in the direction sought with a large enough effect; an effect the other way counts as inactive or inconclusive; also: nearly all actives have a fitted effect of over 65% in size; also: potency is read from the fitted curve at half-maximal effect); details: recombinant CYP3A4, Luciferin-PPXE luminescence, 60 min; series mostly up to 57.1 µM
In short: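 20nM CYP3A4 + 25uM Luciferin-PPXE (=KM), 200mM KPO4; cpd 10 min RT; NADPH regen, 60 min RT; stop w/ detection buffer, 20 min; luminescence. Normalized to 57 uM ketoconazole.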

[13] = target: Cytochrome P450 2D6 (Homo sapiens) (UniProt P10635); test: qHTS Assay for Inhibitors and Substrates of Cytochrome P450 2D6 (AID 891; active = well fitted curve in the direction sought with a large enough effect; an effect the other way counts as inactive or inconclusive; also: potency is read from the fitted curve at half-maximal effect; nearly all actives have a fitted effect of over 60% in size); details: recombinant CYP2D6, luciferin-ME EGE luminescence; series mostly up to 57.1 µM
In short: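 Human CYP2D6 (5 nM) with 30 uM Luciferin-ME EGE (at Km) in 100 mM KPO4, compound preincubated 10 min, then NADPH regeneration system for 60 min at room temperature. Luciferin read by luminescence; normalized to 1.43 uM quinidine.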

[14] = target: Cytochrome P450 2C9 (Homo sapiens) (UniProt P11712); test: qHTS Assay for Inhibitors and Substrates of Cytochrome P450 2C9 (AID 883; active = well fitted curve in the direction sought with a large enough effect; an effect the other way counts as inactive or inconclusive; also: nearly all actives have a fitted effect of over 60% in size; also: potency is read from the fitted curve at half-maximal effect); details: recombinant CYP2C9, luciferin-H luminescence, 60 min; series mostly up to 57.1 µM
In short: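 Signal: luciferase luminescence reporting luciferin produced by CYP2C9. Conditions: 10nM enzyme, Luciferin-H 100uM at KM, 25mM KPO4, 37C, 60 min NADPH-driven reaction. Reference: 57uM sulphaphenazole as 100% inhibition.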

[15] = target: Cytochrome P450 2C19 (Homo sapiens) (UniProt P33261); test: qHTS Assay for Inhibitors and Substrates of Cytochrome P450 2C19 (AID 899; active = well fitted curve in the direction sought with a large enough effect; an effect the other way counts as inactive or inconclusive; also: potency is read from the fitted curve at half-maximal effect; nearly all actives have a fitted effect of over 60% in size); details: recombinant CYP2C19, luciferin-H EGE luminescence; series mostly up to 57.1 µM
In short: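 Signal comes from luciferase acting on luciferin released by CYP2C19-mediated hydroxylation of Luciferin-H EGE, 10uM (KM). Assay mix: 5nM enzyme, 50mM KPO4; 60 min at 37C with NADPH regeneration. Data normalized against 57uM ketoconazole.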

[16] = measured here: cell count channel max response
[17] = measured here: lipid channel max response

Glucocorticoid receptor (Homo sapiens), sequence (P04150 whole entry, looked up, the tested form may be a part): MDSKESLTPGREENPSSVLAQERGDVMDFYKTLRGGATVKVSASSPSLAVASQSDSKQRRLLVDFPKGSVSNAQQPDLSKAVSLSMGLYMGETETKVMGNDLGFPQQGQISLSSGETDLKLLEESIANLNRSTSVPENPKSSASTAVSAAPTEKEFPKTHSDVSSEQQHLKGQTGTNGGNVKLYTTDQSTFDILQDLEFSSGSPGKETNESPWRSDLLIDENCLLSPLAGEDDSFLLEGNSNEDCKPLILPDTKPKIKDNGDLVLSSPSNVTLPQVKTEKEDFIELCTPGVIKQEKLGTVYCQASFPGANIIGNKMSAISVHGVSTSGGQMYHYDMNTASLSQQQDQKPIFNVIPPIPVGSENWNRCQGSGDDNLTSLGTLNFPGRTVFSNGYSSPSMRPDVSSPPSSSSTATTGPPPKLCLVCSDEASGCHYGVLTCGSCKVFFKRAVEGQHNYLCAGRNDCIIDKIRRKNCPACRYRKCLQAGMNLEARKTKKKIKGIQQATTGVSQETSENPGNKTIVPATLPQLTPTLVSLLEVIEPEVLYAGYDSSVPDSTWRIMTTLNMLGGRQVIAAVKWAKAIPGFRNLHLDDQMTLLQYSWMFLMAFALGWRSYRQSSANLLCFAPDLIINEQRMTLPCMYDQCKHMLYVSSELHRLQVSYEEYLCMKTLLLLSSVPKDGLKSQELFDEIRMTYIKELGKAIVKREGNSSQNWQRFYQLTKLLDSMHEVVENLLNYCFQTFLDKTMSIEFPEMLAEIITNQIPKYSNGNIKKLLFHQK
Cytochrome P450 1A2 (Homo sapiens), sequence (P05177 whole entry, looked up): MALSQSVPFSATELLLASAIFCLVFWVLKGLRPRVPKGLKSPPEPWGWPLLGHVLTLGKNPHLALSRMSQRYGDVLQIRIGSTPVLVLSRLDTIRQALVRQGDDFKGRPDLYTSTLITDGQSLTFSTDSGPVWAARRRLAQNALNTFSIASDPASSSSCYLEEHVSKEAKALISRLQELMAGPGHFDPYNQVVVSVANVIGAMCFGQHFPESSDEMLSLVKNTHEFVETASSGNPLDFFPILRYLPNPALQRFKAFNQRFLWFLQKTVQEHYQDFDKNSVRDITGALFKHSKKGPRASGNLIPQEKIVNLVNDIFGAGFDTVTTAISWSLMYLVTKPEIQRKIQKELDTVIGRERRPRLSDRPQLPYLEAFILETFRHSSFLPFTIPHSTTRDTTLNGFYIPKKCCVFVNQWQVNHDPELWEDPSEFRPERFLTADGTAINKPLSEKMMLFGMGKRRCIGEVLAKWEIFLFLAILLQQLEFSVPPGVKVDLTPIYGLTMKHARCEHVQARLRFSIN
Lysosomal acid glucosylceramidase (Homo sapiens), sequence (P04062 whole entry, looked up): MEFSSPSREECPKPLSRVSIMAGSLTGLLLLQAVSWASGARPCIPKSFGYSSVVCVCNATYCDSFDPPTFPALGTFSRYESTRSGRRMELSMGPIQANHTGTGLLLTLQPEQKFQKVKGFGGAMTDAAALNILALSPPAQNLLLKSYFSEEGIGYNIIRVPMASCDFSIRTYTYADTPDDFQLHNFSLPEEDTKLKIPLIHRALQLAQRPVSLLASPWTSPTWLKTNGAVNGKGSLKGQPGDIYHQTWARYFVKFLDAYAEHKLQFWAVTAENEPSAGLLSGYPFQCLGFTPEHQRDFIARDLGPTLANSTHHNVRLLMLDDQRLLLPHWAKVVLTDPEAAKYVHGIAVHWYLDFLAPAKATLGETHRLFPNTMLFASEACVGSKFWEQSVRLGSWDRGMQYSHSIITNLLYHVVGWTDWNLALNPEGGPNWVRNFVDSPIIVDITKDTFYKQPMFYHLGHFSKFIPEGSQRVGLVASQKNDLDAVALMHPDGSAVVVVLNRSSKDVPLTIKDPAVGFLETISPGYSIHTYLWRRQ
Cytochrome P450 3A4 (Homo sapiens), sequence (P08684 whole entry, looked up): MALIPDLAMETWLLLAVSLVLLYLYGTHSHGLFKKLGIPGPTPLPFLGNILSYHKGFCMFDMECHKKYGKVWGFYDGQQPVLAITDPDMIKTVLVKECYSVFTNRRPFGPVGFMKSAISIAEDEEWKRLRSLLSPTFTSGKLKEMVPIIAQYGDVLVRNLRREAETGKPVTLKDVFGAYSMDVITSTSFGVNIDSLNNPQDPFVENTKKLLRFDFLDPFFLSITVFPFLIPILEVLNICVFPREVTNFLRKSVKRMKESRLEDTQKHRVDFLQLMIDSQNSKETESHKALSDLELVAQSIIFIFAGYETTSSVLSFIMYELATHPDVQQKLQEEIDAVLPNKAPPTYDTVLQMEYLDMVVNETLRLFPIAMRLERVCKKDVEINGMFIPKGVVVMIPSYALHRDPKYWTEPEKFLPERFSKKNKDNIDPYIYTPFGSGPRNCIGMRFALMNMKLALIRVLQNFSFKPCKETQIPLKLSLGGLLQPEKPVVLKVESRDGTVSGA
3',5'-cyclic-AMP phosphodiesterase 4B (Homo sapiens), sequence (Q07343 whole entry, looked up): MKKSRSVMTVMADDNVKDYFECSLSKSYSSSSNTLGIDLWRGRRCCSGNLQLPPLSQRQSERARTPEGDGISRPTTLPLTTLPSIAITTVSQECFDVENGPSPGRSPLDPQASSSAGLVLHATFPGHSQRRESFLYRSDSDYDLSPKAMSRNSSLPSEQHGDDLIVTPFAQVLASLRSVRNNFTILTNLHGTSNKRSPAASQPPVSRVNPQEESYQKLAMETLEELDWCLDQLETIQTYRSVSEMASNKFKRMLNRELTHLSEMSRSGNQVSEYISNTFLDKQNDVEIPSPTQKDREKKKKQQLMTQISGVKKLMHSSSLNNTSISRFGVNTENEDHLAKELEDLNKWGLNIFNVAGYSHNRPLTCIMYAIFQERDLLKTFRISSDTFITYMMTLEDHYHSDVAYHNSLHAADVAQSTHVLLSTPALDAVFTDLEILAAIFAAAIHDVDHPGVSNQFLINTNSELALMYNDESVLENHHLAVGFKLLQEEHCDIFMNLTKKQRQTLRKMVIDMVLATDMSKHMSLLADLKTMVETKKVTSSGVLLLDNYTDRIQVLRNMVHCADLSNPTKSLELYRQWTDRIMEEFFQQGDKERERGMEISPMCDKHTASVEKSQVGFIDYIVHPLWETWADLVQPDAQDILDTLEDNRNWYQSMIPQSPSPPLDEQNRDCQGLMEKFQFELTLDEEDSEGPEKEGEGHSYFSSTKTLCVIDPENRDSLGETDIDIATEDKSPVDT
Cytochrome P450 2C9 (Homo sapiens), sequence (P11712 whole entry, looked up): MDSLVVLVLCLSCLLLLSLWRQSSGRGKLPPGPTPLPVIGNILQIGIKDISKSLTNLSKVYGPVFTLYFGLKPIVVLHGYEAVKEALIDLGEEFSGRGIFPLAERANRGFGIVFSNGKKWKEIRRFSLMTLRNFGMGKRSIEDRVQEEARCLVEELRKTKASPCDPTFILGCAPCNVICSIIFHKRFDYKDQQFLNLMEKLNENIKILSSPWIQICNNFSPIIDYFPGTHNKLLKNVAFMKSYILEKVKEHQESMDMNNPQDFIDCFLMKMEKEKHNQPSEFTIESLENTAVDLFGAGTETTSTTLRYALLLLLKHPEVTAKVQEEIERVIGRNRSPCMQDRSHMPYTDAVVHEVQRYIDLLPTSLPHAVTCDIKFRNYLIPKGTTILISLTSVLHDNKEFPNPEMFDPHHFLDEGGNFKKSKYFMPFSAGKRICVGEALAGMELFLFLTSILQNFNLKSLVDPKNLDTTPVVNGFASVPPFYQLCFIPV
Cytochrome P450 2D6 (Homo sapiens), sequence (P10635 whole entry, looked up): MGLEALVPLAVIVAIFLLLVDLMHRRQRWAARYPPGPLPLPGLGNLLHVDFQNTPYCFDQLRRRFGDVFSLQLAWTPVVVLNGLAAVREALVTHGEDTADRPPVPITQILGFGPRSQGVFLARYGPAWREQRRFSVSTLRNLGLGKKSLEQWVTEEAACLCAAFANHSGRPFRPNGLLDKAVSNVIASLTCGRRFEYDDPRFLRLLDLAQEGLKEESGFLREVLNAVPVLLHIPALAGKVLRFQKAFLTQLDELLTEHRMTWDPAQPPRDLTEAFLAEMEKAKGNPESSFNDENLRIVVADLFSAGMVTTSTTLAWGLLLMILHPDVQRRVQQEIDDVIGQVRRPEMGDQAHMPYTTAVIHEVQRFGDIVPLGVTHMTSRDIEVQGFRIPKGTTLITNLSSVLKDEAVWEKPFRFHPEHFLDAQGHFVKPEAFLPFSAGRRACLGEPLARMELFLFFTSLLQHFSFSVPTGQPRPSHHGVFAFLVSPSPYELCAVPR
Cytochrome P450 2C19 (Homo sapiens), sequence (P33261 whole entry, looked up): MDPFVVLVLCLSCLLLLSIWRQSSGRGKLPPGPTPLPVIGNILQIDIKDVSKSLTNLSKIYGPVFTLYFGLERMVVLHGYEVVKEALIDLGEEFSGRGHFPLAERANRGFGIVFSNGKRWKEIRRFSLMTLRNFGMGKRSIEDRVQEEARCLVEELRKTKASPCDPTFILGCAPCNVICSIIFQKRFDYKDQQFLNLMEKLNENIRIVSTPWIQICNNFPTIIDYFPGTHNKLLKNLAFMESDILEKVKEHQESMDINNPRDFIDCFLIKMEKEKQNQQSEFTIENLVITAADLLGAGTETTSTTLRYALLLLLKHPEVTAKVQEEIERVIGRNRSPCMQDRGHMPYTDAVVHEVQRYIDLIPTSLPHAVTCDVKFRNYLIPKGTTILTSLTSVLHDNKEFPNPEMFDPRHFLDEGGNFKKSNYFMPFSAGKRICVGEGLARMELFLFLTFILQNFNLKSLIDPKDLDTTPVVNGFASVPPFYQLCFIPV

Structure (SMILES) | Potency [1] | activity change, negative = inhibition [2] | Potency [3] | activity, negative = inhibition [4] | Potency [5] | Potency [6] | Potency [7] | Potency [8] | activation [9] | activity change, negative = inhibition [10] | max response [10, 16] | max response [10, 17] | outcome [11] | Potency [12] | Potency [13] | Potency [14] | Potency [15]
O=C(c1ccco1)N1CCC2(CCN(Cc3nccs3)CC2)CC1 | > 11.4 µM (inactive) | 5.22% (inactive) | inactive | 4.68% (inactive) | > 46 µM (inactive) | inactive | inactive | inactive | -9.81% (inactive) | 1% (inactive) | 8.57% | 12.6% | inactive |  |  |  | 
COc1ccccc1CN1CCCC2(CCN(C(=O)c3c(C)noc3C)CC2)C1 | > 11.4 µM (inactive) | -9.04% (inactive) | inactive | -7.32% (inactive) | > 46 µM (inactive) | inactive | inactive |  |  | 1.7% (inactive) | 14.6% | 17.9% | inactive | inactive |  |  | 
Cn1cccc1C(=O)N1CCC2(CCCN(Cc3ccccc3)C2)CC1 | > 11.4 µM (inactive) | -4.68% (inactive) | inactive | -3.12% (inactive) | > 46 µM (inactive) | inactive | inactive |  |  | 3.59% (inactive) | 2.52% | 8.85% | inactive | inactive |  |  | 
O=C(c1cc(C(F)(F)F)cc(C(F)(F)F)c1)N1CCC[C@@]2(CCN(c3ncccn3)C2)C1 | > 11.4 µM (inactive) | 8.42% (inactive) | inactive | -17.1% (inactive) | > 46 µM (inactive) | inactive | inactive |  |  | 4.69% (inactive) | 8.96% | 17.5% | inactive | inactive |  |  | 
COc1ccc(C(=O)N2CCC3(CC2)CCN(C(c2ccccc2)c2ccccc2)CC3)cc1 | > 11.4 µM (inactive) | 4.01% (inactive) | inactive | -17.5% (inactive) | > 46 µM (inactive) | inactive | inactive | inactive |  | 2.48% (inactive) | 13.4% | 21.1% | inactive | 3.16 µM (active) |  |  | 
CS(=O)(=O)N1CCC2(CCCN(C(c3ccccc3)c3ccccc3)C2)CC1 | > 11.4 µM (inactive) | -6.2% (inactive) | inactive | 12.1% (inactive) | > 46 µM (inactive) | inactive | inactive | 3.98 µM (active) |  | 2.84% (inactive) | 13.3% | 16.2% | inactive | inactive | 5.01 µM (active) |  | 
N#Cc1cccc(NC(=O)N2CCC3(CC2)CCN(C(=O)c2cccc(F)c2)CC3)c1 | > 11.4 µM (inactive) | -11.8% (inactive) | inactive | -7.8% (inactive) | > 46 µM (inactive) | inactive | inactive | inactive |  | 5.01% (inactive) | 6.66% | 13.2% | inactive | 7.94 µM (active) |  |  | 
Cn1cccc1C(=O)N1CCC2(CC1)CN(c1ccncc1)C2 | > 11.4 µM (inactive) | -6.05% (inactive) | inactive | -3.69% (inactive) | > 46 µM (inactive) | inactive | inactive |  |  | 2.57% (inactive) | 0.464% | 4.51% | inactive |  |  | 5.01 µM (active) | 1.26 µM (active)
Cn1cccc1C(=O)N1CCC2(CCCN(Cc3ccc(C#N)cc3)C2)CC1 | > 11.4 µM (inactive) | 10.6% (inactive) | 12.6 µM (active) | -1.12% (inactive) | > 46 µM (inactive) | inactive | inactive |  |  | 1.29% (inactive) | 17.2% | 18.2% | inactive | inactive |  |  | 
Cc1noc(C)c1C(=O)N1CCC2(CCN(Cc3ccccc3)CC2)CC1 | > 11.4 µM (inactive) | 6.02% (inactive) | inactive | 1% (inactive) | > 46 µM (inactive) | inactive | inactive |  | -10.3% (inactive) | 0.801% (inactive) | 19.5% | 22% | inactive |  |  | inactive | 
CC(C)CN1CCCC2(CCN(C(=O)c3csnn3)CC2)C1 | > 11.4 µM (inactive) | 1.87% (inactive) | inactive | -5.65% (inactive) | > 46 µM (inactive) | inactive | inactive |  |  | 2.3% (inactive) | 15.1% | 21% | inactive | inactive |  |  | 
c1ccc(C(c2ccccc2)N2CCCC3(CCNCC3)C2)cc1 | > 11.4 µM (inactive) | -3.1% (inactive) | 7.94 µM (active) | 4.89% (inactive) | > 46 µM (inactive) | inactive | inactive | 1.26 µM (active) | 19.3% (inactive) | -1.73% (inactive) | -12.4% | -10.8% | inactive | inactive |  |  | 
O=C(c1ccncc1)N1CCC2(CCN(Cc3ccncc3)CC2)CC1 | > 11.4 µM (inactive) | 7.83% (inactive) | inactive | -5.41% (inactive) | > 46 µM (inactive) | inactive | inactive |  |  | 4.23% (inactive) | 14.3% | 23.1% | inactive | inactive |  |  | 
